# Test results: paper PMC7862700, “An all-to-all approach to the identification of sequence-specific readers for epigenetic DNA modifications on cytosine”
# What was measured:
# Assay in all cases: DAPPL (digital affinity profiling via proximity ligation, sequencing); 10 mM Tris-HCl pH 7.5, 50 mM NaCl, 1 mM DTT, 4% glycerol, room temperature, 30 min; GST-TFs on glutathione beads, 16-mer random dsDNA library, 0.1% formaldehyde crosslink after washing; high values mean tight binding
# Settings in all cases: protein: recombinant; tags: N-terminal GST; dsDNA, one strand shown
# ETV1 = ETV1 (Homo sapiens, UniProt P50549 1-477)
# Summary of the method: (§1)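 A tag-only sample was pooled with DNA-barcoded human transcription factors that had been expressed in yeast as GST fusions and captured on glutathione beads. The pools were incubated for 30 min at room temperature with 200 nmole of a random double-stranded 16-mer DNA library in Tris/NaCl/DTT/glycerol buffer, then washed, crosslinked with 0.1% formaldehyde, proximity-ligated (BsaI/T4 ligase, 1 h, 37 °C), PCR-amplified and sequenced on an Illumina NextSeq500. Binding signal is each hexamer's read frequency for a factor divided by its frequency for the tag-only sample.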
# ERF = target: T1, ERF (Homo sapiens, UniProt P50548 1-548)
# T1 sequence: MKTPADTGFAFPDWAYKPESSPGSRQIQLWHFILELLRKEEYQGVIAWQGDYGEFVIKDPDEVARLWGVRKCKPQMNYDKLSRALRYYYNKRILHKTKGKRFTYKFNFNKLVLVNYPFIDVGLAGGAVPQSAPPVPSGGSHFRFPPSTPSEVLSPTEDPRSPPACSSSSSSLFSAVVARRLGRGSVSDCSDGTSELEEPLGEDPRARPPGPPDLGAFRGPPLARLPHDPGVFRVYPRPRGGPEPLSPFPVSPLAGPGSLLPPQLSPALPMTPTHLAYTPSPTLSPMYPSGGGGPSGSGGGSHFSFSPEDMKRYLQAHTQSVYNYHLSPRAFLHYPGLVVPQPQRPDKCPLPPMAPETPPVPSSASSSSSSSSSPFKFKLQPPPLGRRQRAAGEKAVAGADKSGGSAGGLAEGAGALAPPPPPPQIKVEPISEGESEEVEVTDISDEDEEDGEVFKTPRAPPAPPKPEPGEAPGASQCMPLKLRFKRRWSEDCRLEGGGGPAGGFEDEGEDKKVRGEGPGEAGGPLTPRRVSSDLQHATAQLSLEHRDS
# Summary of the method: as §1
# ETV3L = target: T2, ETV3L (Homo sapiens, UniProt Q6ZN32 1-361)
# T2 sequence: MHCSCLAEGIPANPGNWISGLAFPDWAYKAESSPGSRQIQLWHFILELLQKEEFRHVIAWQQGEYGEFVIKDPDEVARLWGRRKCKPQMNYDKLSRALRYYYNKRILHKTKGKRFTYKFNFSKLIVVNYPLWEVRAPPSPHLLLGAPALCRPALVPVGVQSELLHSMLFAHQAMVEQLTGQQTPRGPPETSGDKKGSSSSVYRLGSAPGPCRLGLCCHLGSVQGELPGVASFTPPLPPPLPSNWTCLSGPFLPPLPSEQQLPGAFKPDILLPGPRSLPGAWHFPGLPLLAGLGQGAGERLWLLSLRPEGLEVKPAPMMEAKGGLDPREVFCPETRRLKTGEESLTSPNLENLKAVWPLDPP
# Summary of the method: as §1
# ETS2 = target: T3, ETS2 (Homo sapiens, UniProt P15036 1-469)
# T3 sequence: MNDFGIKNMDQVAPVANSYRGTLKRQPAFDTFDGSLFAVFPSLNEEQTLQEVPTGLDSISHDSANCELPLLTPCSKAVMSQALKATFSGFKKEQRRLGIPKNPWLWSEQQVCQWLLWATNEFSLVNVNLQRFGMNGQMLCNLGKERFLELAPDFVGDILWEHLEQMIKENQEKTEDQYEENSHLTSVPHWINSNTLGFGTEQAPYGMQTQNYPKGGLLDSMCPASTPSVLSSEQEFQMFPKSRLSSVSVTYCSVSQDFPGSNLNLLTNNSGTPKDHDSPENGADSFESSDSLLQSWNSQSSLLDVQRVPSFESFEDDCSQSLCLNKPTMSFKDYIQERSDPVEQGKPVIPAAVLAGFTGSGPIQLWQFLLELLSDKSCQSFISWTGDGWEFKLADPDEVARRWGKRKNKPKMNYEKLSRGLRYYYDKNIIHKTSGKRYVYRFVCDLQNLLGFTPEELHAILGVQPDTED
# Summary of the method: as §1
# SPDEF = target: T4, SPDEF (Homo sapiens, UniProt O95238 1-335)
# T4 sequence: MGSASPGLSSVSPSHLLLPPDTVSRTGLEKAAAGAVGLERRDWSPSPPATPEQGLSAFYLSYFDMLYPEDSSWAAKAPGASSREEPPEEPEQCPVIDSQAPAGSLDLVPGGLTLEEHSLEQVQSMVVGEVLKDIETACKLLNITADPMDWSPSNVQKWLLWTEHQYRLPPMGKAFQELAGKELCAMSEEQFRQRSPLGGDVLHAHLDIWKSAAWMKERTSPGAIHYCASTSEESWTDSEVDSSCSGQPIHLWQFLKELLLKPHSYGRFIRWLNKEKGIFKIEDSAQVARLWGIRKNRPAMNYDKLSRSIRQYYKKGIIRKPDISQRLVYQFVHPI
# Summary of the method: as §1
# ETV7 = target: T5, ETV7 (Homo sapiens, UniProt Q9Y603 1-341)
# T5 sequence: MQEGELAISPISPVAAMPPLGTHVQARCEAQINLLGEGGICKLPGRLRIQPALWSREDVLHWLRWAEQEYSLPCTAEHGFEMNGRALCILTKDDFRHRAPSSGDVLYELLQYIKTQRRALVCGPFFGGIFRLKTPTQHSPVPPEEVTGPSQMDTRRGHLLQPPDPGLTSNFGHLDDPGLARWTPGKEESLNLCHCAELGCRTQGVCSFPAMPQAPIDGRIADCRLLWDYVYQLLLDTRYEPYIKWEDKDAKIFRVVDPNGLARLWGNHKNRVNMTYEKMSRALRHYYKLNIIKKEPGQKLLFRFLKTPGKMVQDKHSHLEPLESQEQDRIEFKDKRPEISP
# Summary of the method: as §1
# ELF5 = target: T6, ELF5 (Homo sapiens, UniProt Q9UKW6-2 1-255)
# T6 sequence: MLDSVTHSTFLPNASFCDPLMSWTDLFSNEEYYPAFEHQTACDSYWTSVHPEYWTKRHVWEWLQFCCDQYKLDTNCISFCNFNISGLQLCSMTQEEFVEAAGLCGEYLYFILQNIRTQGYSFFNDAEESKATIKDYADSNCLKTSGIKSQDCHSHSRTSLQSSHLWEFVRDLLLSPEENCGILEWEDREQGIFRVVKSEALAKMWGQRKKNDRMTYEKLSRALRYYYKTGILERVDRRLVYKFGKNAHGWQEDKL
# Summary of the method: as §1
# ETV3 = target: T7, ETV3 (Homo sapiens, UniProt P41162-2 1-143)
# T7 sequence: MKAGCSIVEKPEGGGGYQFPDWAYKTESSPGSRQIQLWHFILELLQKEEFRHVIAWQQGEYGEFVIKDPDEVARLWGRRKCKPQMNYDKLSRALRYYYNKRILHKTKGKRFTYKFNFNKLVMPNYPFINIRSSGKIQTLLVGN
# Summary of the method: as §1
# ETV6 = ETV6 (Homo sapiens, UniProt P41212 1-452)
# Summary of the method: as §1
# Chain of ETV1 (P50549 whole entry, the tested form may be a part): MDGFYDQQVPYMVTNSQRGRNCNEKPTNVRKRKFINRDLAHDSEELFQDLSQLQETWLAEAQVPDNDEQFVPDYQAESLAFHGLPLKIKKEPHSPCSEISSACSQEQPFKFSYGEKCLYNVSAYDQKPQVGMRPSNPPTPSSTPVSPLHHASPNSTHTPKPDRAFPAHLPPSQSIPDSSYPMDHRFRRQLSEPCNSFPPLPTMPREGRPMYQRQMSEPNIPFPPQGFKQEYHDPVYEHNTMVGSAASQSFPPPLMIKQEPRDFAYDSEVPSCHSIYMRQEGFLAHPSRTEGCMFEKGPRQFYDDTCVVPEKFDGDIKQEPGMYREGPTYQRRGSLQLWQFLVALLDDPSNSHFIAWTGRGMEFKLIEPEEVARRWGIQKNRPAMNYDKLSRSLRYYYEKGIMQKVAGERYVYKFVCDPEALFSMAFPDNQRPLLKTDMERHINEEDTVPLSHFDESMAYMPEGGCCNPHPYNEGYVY
# Chain of ETV6 (P41212 whole entry): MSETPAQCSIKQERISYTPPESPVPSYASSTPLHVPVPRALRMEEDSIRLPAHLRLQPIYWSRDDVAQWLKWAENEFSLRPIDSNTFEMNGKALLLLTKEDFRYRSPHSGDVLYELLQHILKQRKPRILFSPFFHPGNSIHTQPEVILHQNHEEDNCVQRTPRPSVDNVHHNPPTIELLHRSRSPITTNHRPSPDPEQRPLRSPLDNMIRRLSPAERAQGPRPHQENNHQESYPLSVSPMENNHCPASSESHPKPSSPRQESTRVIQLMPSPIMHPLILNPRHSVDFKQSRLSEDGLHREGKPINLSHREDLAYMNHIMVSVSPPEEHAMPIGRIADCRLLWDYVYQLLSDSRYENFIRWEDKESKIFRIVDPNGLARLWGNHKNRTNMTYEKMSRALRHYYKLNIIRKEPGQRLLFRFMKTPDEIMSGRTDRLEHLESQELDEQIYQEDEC
sequence,measurement,setting,value
CGACTT,binding signal,ETV1,"1.72 fold enrichment (6-mer frequency, TF over GST control)"
same,binding signal,ERF,"1.62 fold enrichment (6-mer frequency, TF over GST control)"
same,binding signal,ETV3L,"1.62 fold enrichment (6-mer frequency, TF over GST control)"
same,binding signal,ETS2,"1.76 fold enrichment (6-mer frequency, TF over GST control)"
same,binding signal,SPDEF,"1.54 fold enrichment (6-mer frequency, TF over GST control)"
same,binding signal,ETV7,"1.53 fold enrichment (6-mer frequency, TF over GST control)"
same,binding signal,ELF5,"1.72 fold enrichment (6-mer frequency, TF over GST control)"
same,binding signal,ETV3,"1.78 fold enrichment (6-mer frequency, TF over GST control)"
same,binding signal,ETV6,"1.79 fold enrichment (6-mer frequency, TF over GST control)"
